Reference: PubChem BioAssay AID1159580 (chemical genetic matrix, 2015)
Screen size: about 5,500 compounds; about 2,000 (36%) were called active. Roughly 18% stayed inconclusive and do not appear here. Rule as the data show it: active = normalized growth mostly below about 0.91 (no sharp cut-off); inconclusive = no clear call, values can overlap the other calls; inactive = mostly above about 0.92. The list shows a part of the results.

Test: chemical genetic growth profiling, strain panel (AID 1159580);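 also: tested at 20 µM; growth read once vehicle control cultures reached saturation at 30 °C; 1 = growth at the plate median or of vehicle wells; lower values mean less growth of the strain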
Conditions: growth OD

Measured: normalized growth

CC(=O)O[C@H]1C[C@@H](O)C(C)(C)C2C[C@@H](OC(C)=O)[C@]3(C)C(CC[C@@]4(C)[C@H](c5ccoc5)OC(=O)C5OC543)[C@]21C (stereo partly specified)
inactive: S. cerevisiae deletion strains, locus YJL187C, strain SWE1, active compounds read low 0.996 | S. cerevisiae deletion strains, locus YJR066W, strain TOR1, active compounds read low 0.928 | S. cerevisiae deletion strains, locus YKL009W, strain mrt4, active compounds read low 0.954 | S. cerevisiae deletion strains, locus YKL068W, active compounds read low 0.976 | S. cerevisiae deletion strains, locus YKL085W, strain MDH1 (second series), active compounds read low 0.974 | S. cerevisiae deletion strains, locus YKL085W, strain MDH1, active compounds read low 0.974 | S. cerevisiae deletion strains, locus YKL160W, strain elf1, active compounds read low 1.01 | S. cerevisiae deletion strains, locus YKR001C, strain vps1, active compounds read low 0.983 | S. cerevisiae deletion strains, locus YKR026C, strain gcn3, active compounds read low 1.01 | S. cerevisiae deletion strains, locus YKR091W, strain srl3, active compounds read low 1.01 | S. cerevisiae deletion strains, locus YLL001W, strain dnm1, active compounds read low 0.998 | S. cerevisiae deletion strains, locus YLL026W, active compounds read low 1.01 | S. cerevisiae deletion strains, locus YLL041C, strain sdh2, active compounds read low 0.999 | S. cerevisiae deletion strains, locus YLR027C, strain aat2, active compounds read low 1.01 | S. cerevisiae deletion strains, locus YLR039C, strain RIC1, active compounds read low 1.04 | S. cerevisiae deletion strains, locus YLR058C, strain SHM2, active compounds read low 0.967 | S. cerevisiae deletion strains, locus YLR102C, strain apc9, active compounds read low 0.984 | S. cerevisiae deletion strains, locus YLR113W, strain HOG1, active compounds read low 1.02 | S. cerevisiae deletion strains, locus YLR221C, strain rsa3, active compounds read low 1.01 | S. cerevisiae deletion strains, locus YLR258W, strain gsy2, active compounds read low 1 | S. cerevisiae deletion strains, locus YLR262C, strain YPT6 (second series), active compounds read low 1.01 | S. cerevisiae deletion strains, locus YLR262C, strain YPT6, active compounds read low 1.02 | S. cerevisiae deletion strains, locus YLR268W, strain sec22, active compounds read low 0.977 | S. cerevisiae deletion strains, locus YLR320W, strain mms22, active compounds read low 1.02 | S. cerevisiae deletion strains, locus YLR330W, strain CHS5, active compounds read low 0.992 | S. cerevisiae deletion strains, locus YLR342W, strain FKS1 (second series), active compounds read low 0.988 | S. cerevisiae deletion strains, locus YLR342W, strain FKS1, active compounds read low 1.01 | S. cerevisiae deletion strains, locus YLR357W, strain rsc2, active compounds read low 1.04 | S. cerevisiae deletion strains, locus YLR370C, strain arc18, active compounds read low 0.999 | S. cerevisiae deletion strains, locus YLR371W, strain rom2, active compounds read low 0.988 | S. cerevisiae deletion strains, locus YLR384C, strain iki3, active compounds read low 0.999 | S. cerevisiae deletion strains, locus YLR418C, strain cdc73, active compounds read low 0.979 | S. cerevisiae deletion strains, locus YML016C, strain PPZ1, active compounds read low 0.975 | S. cerevisiae deletion strains, locus YML032C, strain rad52, active compounds read low 0.991 | S. cerevisiae deletion strains, locus YML120C, strain ndi1, active compounds read low 1.01 | S. cerevisiae deletion strains, locus YML124C, strain tub3, active compounds read low 0.986 | S. cerevisiae deletion strains, locus YMR058W, strain fet3, active compounds read low 1.01 | S. cerevisiae deletion strains, locus YMR078C, strain ctf18, active compounds read low 0.988 | S. cerevisiae deletion strains, locus YMR125W, strain sto1, active compounds read low 1 | S. cerevisiae deletion strains, locus YMR129W, active compounds read low 1.03 | S. cerevisiae deletion strains, locus YMR205C, strain PFK2, active compounds read low 1.01 | S. cerevisiae deletion strains, locus YMR223W, strain ubp8, active compounds read low 0.991 | S. cerevisiae deletion strains, locus YMR231W, strain pep5, active compounds read low 0.988 | S. cerevisiae deletion strains, locus YMR307W, strain GAS1, active compounds read low 0.964 | S. cerevisiae deletion strains, locus YNL067W, strain RPL9B, active compounds read low 1.02 | S. cerevisiae deletion strains, locus YNL071W, strain lat1, active compounds read low 1 | S. cerevisiae deletion strains, locus YNL183C, strain NPR1, active compounds read low 0.946 | S. cerevisiae deletion strains, locus YNL209W, strain ssb2, active compounds read low 0.995 | S. cerevisiae deletion strains, locus YNL233W, strain BNI4, active compounds read low 1 | S. cerevisiae deletion strains, locus YNL248C, strain rpa49, active compounds read low 1 | S. cerevisiae deletion strains, locus YNL250W, strain rad50, active compounds read low 1.02 | S. cerevisiae deletion strains, locus YNL271C, strain bni1, active compounds read low 0.989 | S. cerevisiae deletion strains, locus YNL298W, strain CLA4, active compounds read low 0.992 | S. cerevisiae deletion strains, locus YNL307C, strain MCK1, active compounds read low 0.995 | S. cerevisiae deletion strains, locus YNL322C, strain KRE1 (second series), active compounds read low 1.02 | S. cerevisiae deletion strains, locus YNR049C, strain mso1, active compounds read low 0.999 | S. cerevisiae deletion strains, locus YNR052C, strain pop2, active compounds read low 0.987 | S. cerevisiae deletion strains, locus YOL006C, strain TOP1, active compounds read low 0.989 | S. cerevisiae deletion strains, locus YOL012C, strain htz1 0.76 | S. cerevisiae deletion strains, locus YOL147C, strain pex11, active compounds read low 0.99 | S. cerevisiae deletion strains, locus YOR001W, strain rrp6, active compounds read low 1.03 | S. cerevisiae deletion strains, locus YOR061W, strain CKA2, active compounds read low 0.966 | S. cerevisiae deletion strains, locus YOR069W, strain VPS5, active compounds read low 0.998 | S. cerevisiae deletion strains, locus YOR070C, strain gyp1, active compounds read low 1.01 | S. cerevisiae deletion strains, locus YOR080W, strain dia2, active compounds read low 0.998 | S. cerevisiae deletion strains, locus YOR083W, strain WHI5, active compounds read low 1.01 | S. cerevisiae deletion strains, locus YOR106W, strain vam3, active compounds read low 1 | S. cerevisiae deletion strains, locus YOR136W, strain idh2, active compounds read low 0.979 | S. cerevisiae deletion strains, locus YOR144C, strain elg1, active compounds read low 0.989 | S. cerevisiae deletion strains, locus YOR184W, strain ser1, active compounds read low 0.967 | S. cerevisiae deletion strains, locus YOR231W, strain MKK1, active compounds read low 0.984 | S. cerevisiae deletion strains, locus YOR265W, strain rbl2, active compounds read low 1 | S. cerevisiae deletion strains, locus YOR270C, strain vph1, active compounds read low 0.967 | S. cerevisiae deletion strains, locus YOR290C, strain snf2, active compounds read low 1 | S. cerevisiae deletion strains, locus YOR316C, strain cot1, active compounds read low 0.989 | S. cerevisiae deletion strains, locus YPL051W, strain arl3, active compounds read low 1.02 | S. cerevisiae deletion strains, locus YPL078C, strain atp4, active compounds read low 0.997 | S. cerevisiae deletion strains, locus YPL106C, strain sse1, active compounds read low 1.02 | S. cerevisiae deletion strains, locus YPL240C, strain hsp82, active compounds read low 1.01 | S. cerevisiae deletion strains, locus YPL256C, strain CLN2, active compounds read low 0.944 | S. cerevisiae deletion strains, locus YPR119W, strain clb2, active compounds read low 0.985 | S. cerevisiae deletion strains, locus YPR141C, strain kar3, active compounds read low 0.986 | S. cerevisiae deletion strains, locus YPR163C, strain tif3, active compounds read low 0.982 | S. cerevisiae deletion strains, locus YPR167C, strain met16, active compounds read low 0.987 | S. cerevisiae deletion strains, strain wtn01, active compounds read low 0.968 | S. cerevisiae strains, strain wild type, active compounds read low 0.988
